# Screens from PubChem.
# BoNT-F LC inh: BoNT/F light chain protease inhibitors, primary screen, biochemical, flow cytometry, MLPCN library; Multiplex microsphere protease cleavage assay; 360,000 compounds, 0.22% hits; inhibition, % at 10 µM; Botulinum neurotoxin type F light chain protease (Clostridium botulinum); AID 588497, 2011; in the data active = inhibition above about 35%, passing the limit was not always enough; inconclusive = no clear call, values can overlap the other calls; also: plate controls were buffer without enzyme for full effect and enzyme alone for no effect
# Bead autofluor: compound fluorescence in toxin protease inhibitor counterscreen | compound autofluorescence counterscreen, microsphere flow cytometry; stronger effect = higher value | fluorescence intensity (concentration not given with the values) | 360,000 compounds, 3.1% hits | AID 624483; in the data active = fluorescence intensity above about 16000; inconclusive = no clear call, values can overlap the other calls
# MazF activator: activators of E. coli MazEF toxin-antitoxin RNase, primary screen, biochemical, fluorescence, uHTS; FAM/BHQ RNA-DNA oligo cleavage fluorescence, 5 h; activation, % at 20 µM; 350,000 compounds, 0.32% hits; AID 504720, 2011; in the data active = activation above about 50%
# BoNT-A LC inh2: BoNT/A light chain protease inhibitors, primary screen, biochemical, flow cytometry, MLPCN library. Botulinum neurotoxin type A light chain protease (Clostridium botulinum A str. ATCC 3502). multiplex microsphere protease substrate cleavage. inhibition, % at 10 µM. 360,000 compounds, 0.17% hits; also: plate controls were buffer without enzyme for full effect and enzyme alone for no effect
# Anthrax LF inh2: Bacillus anthracis LF protease inhibitors, primary screen, biochemical, multiplex microsphere, MLPCN library | 360,000 compounds, 0.12% hits | multiplex microsphere protease cleavage assay | inhibition, % at 10 µM; also: plate controls were buffer without enzyme for full effect and enzyme alone for no effect
# Target sequence (P15917 whole entry, looked up): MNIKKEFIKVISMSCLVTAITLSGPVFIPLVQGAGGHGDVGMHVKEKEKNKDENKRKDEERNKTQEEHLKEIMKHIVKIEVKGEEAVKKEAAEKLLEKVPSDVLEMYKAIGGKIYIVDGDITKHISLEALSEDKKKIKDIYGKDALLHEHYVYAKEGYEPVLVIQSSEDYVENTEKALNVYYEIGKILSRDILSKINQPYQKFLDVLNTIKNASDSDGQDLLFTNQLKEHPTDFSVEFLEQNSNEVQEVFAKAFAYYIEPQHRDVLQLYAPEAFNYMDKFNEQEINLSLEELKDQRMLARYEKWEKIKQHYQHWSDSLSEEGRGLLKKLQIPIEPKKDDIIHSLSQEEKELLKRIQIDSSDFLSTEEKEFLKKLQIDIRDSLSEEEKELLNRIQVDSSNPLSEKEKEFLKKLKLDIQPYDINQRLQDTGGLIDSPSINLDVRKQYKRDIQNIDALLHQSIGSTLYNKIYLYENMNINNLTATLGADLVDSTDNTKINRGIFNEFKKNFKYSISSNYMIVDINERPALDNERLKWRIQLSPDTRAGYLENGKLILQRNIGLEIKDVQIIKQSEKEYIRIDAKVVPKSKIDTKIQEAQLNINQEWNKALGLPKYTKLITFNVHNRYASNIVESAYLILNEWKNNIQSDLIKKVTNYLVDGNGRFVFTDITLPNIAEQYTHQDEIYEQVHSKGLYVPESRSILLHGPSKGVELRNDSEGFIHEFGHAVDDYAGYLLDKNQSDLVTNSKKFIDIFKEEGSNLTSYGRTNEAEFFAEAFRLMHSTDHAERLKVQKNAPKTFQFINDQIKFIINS
# * = called active by the depositor; ? = inconclusive; . = no result shown. An excerpt weighted towards active compounds, which were near 3.7% of everything screened. Rule as the data show it, unless noted: active = inhibition above about 30%; inconclusive = no clear call, values can overlap the other calls; inactive = below that.
SMILES,BoNT-F LC inh,Bead autofluor,MazF activator,BoNT-A LC inh2,Anthrax LF inh2
CCNC(=O)NC(=O)C(C)OC(=O)c1oc2ccc(OC)cc2c1C (stereo not given),4.5,21371*,6.1,3.6,-20.7
Cc1c(/C=N/NC(=O)c2cc(=O)[nH]c(=O)[nH]2)c2ccccn2c1C(=O)c1ccccc1,4.8,19024*,4.4,3.3,0.7
CCOc1ccc(CNc2nnnn2C)cc1,-25.3,4041,7.7,4.8,-16.9
Nc1ccc(C#Cc2ccccc2)cc1,1.2,20219*,-2.6,?,1.3
COc1ccc(C(C(=O)NC2CCCC2)N(C(=O)c2snc(-c3ccc(F)cc3)c2N)c2ccc(F)cc2)cc1 (stereo not given),-1.8,24202*,-5.1,-2.4,-2.1
CCOc1cccc(N2C(=O)CC(=O)NC2=O)c1,1.1,4775,-0.2,0.0,1.2
Cc1ccc(CN2CCNC(=O)C2CC(=O)N(C)C2CCOCC2)cc1 (stereo not given),7.9,5390,-18.8,3.4,7.1
C=CCn1c(C)c(C=C2C(=O)NC(=O)NC2=O)c2ccccc21,?,3438,10.0,33.1*,-2.7
Cn1c(-c2cccc(OCc3ccccc3)c2)nc2c1c(=O)[nH]c(=O)n2Cc1ccccc1,11.3,2957,61.8*,-0.2,-1.3
CC(=O)NCCn1c(SCc2ccccc2F)nc2ccccc2c1=O,-8.6,10877,2.5,-1.9,0.4
COC(=O)c1ccc(NS(=O)(=O)c2ccc(OC)cc2)cc1,0.5,22817*,5.0,?,-0.9
Cc1ccccc1NC(=O)/C(=C/c1cccs1)NC(=O)c1ccco1,2.9,2456,9.2,0.2,0.0
Cc1ccc(C2=NN(S(C)(=O)=O)C(c3ccc4c(c3)OCO4)C2)cc1 (stereo not given),3.0,8387,17.4,2.4,3.3
Cn1c(CN2CCCCC2)nc2cc(NC(=O)c3cccc(Br)c3)ccc21,-8.0,8491,-11.9,0.7,1.1
CCN(CC)CCCNS(=O)(=O)c1ccc(OC)cc1,-3.5,17061*,-2.5,?,-1.4
O=C1CCC(=O)N1OCCCCOc1ccccc1,-6.4,4219,0.5,0.2,-2.3
COc1ccc(C(=O)Nn2cnnc2)cc1,-10.4,4248,-23.0,-0.7,-1.6
Cc1ccccc1-n1nnnc1Sc1nnnn1-c1ccccc1,-7.3,3503,4.2,0.2,0.8
CS(=O)(=O)Nc1ccc(N2CCCCC2)c(Cl)c1,-0.8,23555*,3.9,-0.5,0.1
Cc1ccccc1/C=C/C1=NCCN1,-3.6,5927,13.0,0.1,11.6
CC(=O)c1ccc(NC(=O)CN2C(=O)/C(=C/C=C/c3ccccc3)SC2=S)cc1,12.6,3500,13.2,46.9*,24.1
O=C(CSc1nc2ccccc2n1Cc1ccccc1Cl)N/N=C/c1ccccc1C(=O)O,-1.3,4743,3.5,-0.8,-5.8
CCOC(=O)c1c(C)n(O)c2ccc(Cl)cc2c1=O,-0.3,16178*,-1.5,1.7,-1.3
NC(=O)c1c(NC(=O)CCCC(=O)O)sc2c1CCCCCC2,1.5,2094,-2.3,-0.3,-1.7
Cc1ccccc1-n1c(=O)/c(=C\c2ccco2)s/c1=C(/C#N)C(=O)Nc1ccccc1,7.6,20678*,7.6,7.5,4.2
SMILES,BoNT-F LC inh,Bead autofluor,MazF activator,BoNT-A LC inh2,Anthrax LF inh2
Cc1cccc(CN(CC(=O)N/N=C/c2ccco2)S(=O)(=O)c2ccc(Cl)cc2)c1,2.6,6024,-6.5,-0.1,2.8
Cc1ccc(C(=O)O/N=C/c2c(C(F)(F)F)nn(C)c2Sc2ccc(Cl)cc2)cc1,4.3,2769,0.1,0.3,-0.9
Cc1cc(C(=O)N2CCC(C(N)=O)CC2)c(C)o1,1.8,4165,-12.4,-1.0,-1.6
CCOC(=O)N1CCN(C(=O)c2ccc3c(=O)n(Cc4ccc(Cl)cc4)c(=S)[nH]c3c2)CC1,-0.6,19158*,4.7,1.0,-1.7
Cc1csc(NC(=O)C2CCCO2)n1 (stereo not given),3.9,21132*,-2.1,2.6,-1.1
Cc1ccc(O)c(C(=O)c2cc(C#N)c(=O)n(Cc3ccccc3)c2)c1,-0.7,5014,-1.6,0.4,2.2
COc1cc(OC)c(C2=NOC(C(=O)N3CCCc4ccccc43)C2)cc1Cl (stereo not given),0.2,23619*,-4.3,-1.7,-7.1
COc1cc2cc(CN(Cc3ccc4c(c3)OCO4)C(=O)c3ccco3)c(=O)[nH]c2cc1OC,-7.5,16500*,5.6,-2.4,-3.6
Cc1cnc(C(=O)OCC(=O)c2c[nH]c3ccccc23)cn1,?,9016,8.5,4.9,11.5
CCOC(=O)c1c(NC(=O)CN2CCOCC2)sc(C(=O)NC)c1C,-2.7,22110*,-2.5,-0.7,0.4
Cc1nn(Cc2ccc(F)cc2)c(C)c1NC(=O)c1cnn2c1NC(c1cccs1)CC2C(F)(F)F (stereo not given),2.3,22509*,-8.6,2.5,-1.2
